# In the library only some 3.3% were active in any assay of this set; here they are far more common.
# H9c2 protect: modulators protecting cardiomyocytes from myocardial damage. hit rate 0.63% among 360,000. protection from H2O2 cell death, % at 20 µM. H9c2 cardiomyocytes, H2O2 injury protection, ATPLite, 2 h;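 active = compounds giving at least 50% protection of heart cells from peroxide-induced death in the single-dose screen, raw or plate-pattern-corrected value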;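 note: 0% = DMSO wells with peroxide and 100% = DMSO wells without peroxide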
# Efflux pump mplx: blocks antifungal efflux pumps in multiplex yeast assay; S. cerevisiae Candida pump triplex, Nile Red efflux; inhibition, % at 10 µM; hit rate 0.44% among 330,000;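 active = plate passing quality check with inhibition over a set limit, or well fluorescence over plate mean plus 4 SD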;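 note: Nile Red retained in pooled yeast measured as flow cytometry median fluorescence; 0% = buffer negative control and 100% = Enniatin B positive control; higher means more Nile Red kept so more efflux inhibition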
# PHOSPHO1 block: inhibitors of human PHOSPHO1 phosphatase. Q8TCT1. recombinant PHOSPHO1, absorbance phosphatase assay. inhibition, % at 13.3 µM. hit rate 1.1% among 290,000; in the data active = inhibition above about 60%
# Target sequence (Q8TCT1 whole entry, looked up): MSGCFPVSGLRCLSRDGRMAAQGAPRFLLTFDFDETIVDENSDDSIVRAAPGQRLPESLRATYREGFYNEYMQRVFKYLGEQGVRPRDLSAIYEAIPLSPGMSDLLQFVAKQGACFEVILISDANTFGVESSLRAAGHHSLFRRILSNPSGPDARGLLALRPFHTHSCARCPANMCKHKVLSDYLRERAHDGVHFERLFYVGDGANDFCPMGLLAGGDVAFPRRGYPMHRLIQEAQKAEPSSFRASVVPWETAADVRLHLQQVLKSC
# Cl transport mod: modulators of human KCC2 chloride dependent transport | hit rate 2.2% among 190,000 | B-score of Tl+ flux slope (higher = more flux/activation; lower = inhibition) at 10 µM | AID 1456 | KCC2 cells, thallium flux FluoZin-2 fluorescence;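 active = thallium flux slope and its plate-corrected score both differing from the plate sample mean at a set confidence after two filtering rounds, in either direction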;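 note: slope of fluorescence scaled to starting intensity during 10 to 20 s after thallium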
# Calb FLC: C. albicans growth modulation with fluconazole. C. albicans CaCi-2 (fluconazole-resistant clinical isolate) + fluconazole, Alamar Blue growth, 48 h. growth inhibition, % (no concentration beside the values). hit rate 0.57% among 300,000;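 active = growth inhibition above about 58% in most replicates, limit read from the data, passing the limit was not always enough; inconclusive = exactly half the replicates above a set limit; inactive = most replicates below a set limit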;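 note: all wells also contain fluconazole at 8 µg/ml as a sub-toxic cotreatment; 0% = median of DMSO wells and 100% = median of geldanamycin control wells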
# Cmpd fluor yeast: counter-screen for efflux pump inhibitors: compound fluorescence | shares compounds with Efflux pump mplx | S. cerevisiae AD/pABC3, flow cytometry | fluorescence ratio to DMSO, % at 10 µM | hit rate 4% among 1,700 | AID 588517;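 active = fluorescence ratio to DMSO above its plate's cutoff, the plate mean ratio plus 5 SD, cut at about 210% in these data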;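 note: unstained yeast with no Nile Red so the signal is compound autofluorescence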
# Mdr1 pump inh: inhibitors of Candida albicans Mdr1 efflux pump | S. cerevisiae AD/CaMDR1, Nile Red efflux, flow cytometry | hit rate 1% among 1,700 | inhibition, % at 10 µM | shares compounds with Efflux pump mplx; in the data active = inhibition above about 26%;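 note: 0% = DMSO vehicle and 100% = reference inhibitor; higher means more Nile Red retained so more efflux inhibition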
# Cdr2 pump inh: Candida Cdr2 efflux pump inhibition | shares compounds with Efflux pump mplx | S. cerevisiae AD/CaCDR2, Nile Red retention, flow cytometry | Nile Red retention ratio vs DMSO, % at 10 µM | hit rate 4% among 1,700 | AID 588520; in the data active = Nile Red retention ratio vs DMSO above about 190%;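 note: higher ratio means more blocking of Cdr2 efflux of the dye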
# CaCdr1 efflux inh: inhibitors of Candida albicans Cdr1 efflux pump; shares compounds with Efflux pump mplx; inhibition, % at 10 µM; hit rate 1% among 1,700; S. cerevisiae AD/CaCDR1, Nile Red efflux, flow cytometry;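 active = inhibition above the screen-wide mean plus twice its standard deviation, cut at about 32% in these data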
# * = called active by the depositor; i = inactive; ? = inconclusive; nt = not tested or not shown.
SMILES,H9c2 protect,Efflux pump mplx,PHOSPHO1 block,Cl transport mod,Calb FLC,Cmpd fluor yeast,Mdr1 pump inh,Cdr2 pump inh,CaCdr1 efflux inh
Cc1ccc(C)c(C(=O)COC(=O)c2ccc(C)c(S(=O)(=O)N3CCOCC3)c2)c1,-4.3,1.1*,nt,nt,nt,86.5,0.0,95.4,-0.3
NC(=O)c1c(NC(=O)c2ccccc2)sc2c1CCC2,-4.3,0.0,nt,nt,-6.4,nt,nt,nt,nt
CCCOC(=O)c1cccc(NC(=O)COc2ccc([N+](=O)[O-])cc2)c1,-4.9,2.1*,-5.1,-0.815,3.4,102.2,-0.2,104.2,0.1
CC(C)CC(=NNC(=O)c1ccncc1)c1cc(Cl)ccc1O,34.5,nt,nt,nt,nt,nt,nt,nt,nt
CCOC(=O)CCC(NC(=O)c1ccc(NCN2C(=O)c3ccccc3C2=O)cc1)C(=O)OCC (centres undefined),41.6,-0.1,-7.4,nt,2.0,nt,nt,nt,nt
CCCCN=C(NNc1ccc(Br)cc1)C(=O)OCC,-5.3,16.6*,2.1,-1.58,-0.5,100.0,-0.2,104.2,0.1
CN1CCN(C(=O)c2cnn(-c3ccccc3)c2NC(=O)c2ccc(Br)cc2)CC1,6.5,-2.8,-66.9,nt,-12.0,nt,nt,nt,nt
Cc1[nH]c2ccc(C(=O)NCc3ccccn3)cc2c1C,0.5,0.0,3.9,nt,-4.2,nt,nt,nt,nt
CCN1CCN(C(=O)C2CCCN(S(=O)(=O)c3cccc4nsnc34)C2)CC1 (centres undefined),2.4,0.0,-3.2,nt,4.7,nt,nt,nt,nt
O=c1[nH]c(C2CCN(S(=O)(=O)c3ccc4c(c3)OCCO4)CC2)nc2c1nnn2Cc1ccc(F)cc1,-7.3,1.8,22.0,nt,7.5,94.4,-0.2,102.2,0.0
COc1ccccc1N1CCN(C(=O)c2cc(-c3cccs3)on2)CC1,1.4,0.7*,2.0,-0.873,10.4,100.0,-0.1,122.6,0.1
CN(C)CCN(C(=O)c1ccc(S(=O)(=O)N2CCc3ccccc32)cc1)c1nc2ccc(F)cc2s1,1.1,0.4*,12.5,nt,2.4,109.9,0.2,107.8,-0.1
COc1ccc(C2/C=C\CN(CC(C)(C)C)CC(=O)N2Cc2ccc(F)cc2)cc1 (centres undefined),-9.8,nt,8.9,-0.546,-6.3,nt,nt,nt,nt
Nc1ccc2c(c1)C(=O)c1ccccc1-2,1.4,-0.2,nt,nt,1.7,nt,nt,nt,nt
CCOC(=O)c1c(C)[nH]c2cc(Br)c(O)cc12,6.7,0.0,-23.4,-0.00803,30.5,nt,nt,nt,nt
Cc1cc(Cl)ccc1Oc1ncc(CN2CCN(c3ccccc3)CC2)s1,-24.7,0.5*,10.1,0.472,-2.5,92.1,0.4,92.0,0.1
O=C(COC(=O)[C@H](Cc1ccccc1)NC(=O)c1cccs1)NC1CCCCC1,2.5,17.7*,-1.0,-0.372,2.3,104.5,0.1,109.4,-0.1
O=C(COC(=O)Cc1ccc(Cl)cc1)NCc1ccco1,-5.0,0.0,nt,nt,nt,nt,nt,nt,nt
CCOCCCNC(=O)/C(C#N)=C/c1ccc([N+](=O)[O-])o1,-25.8,0.9*,16.8,0.0176,2.3,247.4,0.2,129.1,-0.1
CCC(CC)C(=O)Nc1nnc(S(=O)(=O)N2CCCC2)s1,-0.4,0.0,15.1,nt,-17.2,nt,nt,nt,nt
CC(C(=O)NC(C)(C)C)N1C(=O)c2cccc3cccc(c23)C1=O (centres undefined),7.7,-0.2,-5.3,0.317,1.1,nt,nt,nt,nt
CCCCN1C(=S)NC[C@@H]1Cc1cccc2ccccc12,-9.7,0.2,25.1,-1.33,-14.1,92.1,-0.5,95.1,-0.1
Oc1ccc(CCNc2ncnc3ccc(Cl)cc23)cc1,-30.8,1.0*,9.9,nt,nt,100.3,-0.3,113.8,0.0
COc1cc(CNC(=O)c2cc(-c3ccc(OC)cc3C)n[nH]2)cc(OC)c1,5.8,nt,nt,nt,nt,nt,nt,nt,nt
O=C(Nc1ccc(S(=O)(=O)Nc2ccccn2)cc1)c1cccc(Br)c1,-6.2,6.2*,-26.1,nt,-29.3,100.2,-0.3,86.7,-0.4
COc1cccc(CNC(=O)CN2C(=O)COc3ccc(S(=O)(=O)N4CCOCC4)cc32)c1,-2.1,0.2,35.5,nt,5.8,nt,nt,nt,nt
